Results from PubChem BioAssay (EPA / NIEHS).
Activity calls are given as the source filed them. Rule for the calls: active = hit-call score of the fitted dose curve at least 0.9, where 1 is the maximum; inactive = score below 0.9.

assay: CCTE_Deisenroth_5AR_NBTE_donor: CCTE's 5alpha-reductase NanoBRET Target Engagement Assay […], Deisenroth Lab (AID 2284319); conditions: actives raise or lower the signal
Method: CCTE_Deisenroth_5AR NBTE (5alpha-reductase NanoBRET Target Engagement Assay) is a cell-based, single-readout assay that uses HEK293T, a human kidney cell line, with measurements taken at 5 hours after chemical dosing in a 384 well plate. This assay includes a primary and secondary screen as well as an autofluorscence screen.CCTE_Deisenroth_5AR NBTE_donor is one of four assay components measured from the CCTE_Deisenroth_5AR NBTE assay. It is designed to make measurements of donor luminescence, as detected by bioluminescence intensity emission signals using spectrometry technology.Data from the assay component CCTE_Deisenroth_5AR NBTE_donor was analyzed into 1 assay endpoint. This assay endpoint, CCTE_Deisenroth_5AR NBTE_donor, was analyzed with bidirectional fitting relative to DMSO as the negative control and baseline of activity. Using a type of inducible reporter, gain or loss-of-signal activity can be used to understand changes in the donor luminescence as related to 5alpha-reductase catalytic function. Furthermore, this assay endpoint can be referred to as a secondary readout, because this assay has produced multiple assay endpoints where this one serves an artifact detection function.
For transient expression of the SRD5A2-NanoLuc fusion protein, HEK293T cells are reverse transfected with pNLF1-C-SRD5A2 expression vector and incubated for 20 hours to facilitate fusion protein expression. For assay setup, 384-well non-binding surface (NBS) microplates are pre-dispensed with test chemical across an 8-point concentration series (10 nM - 29.9 uM) with two technical replicates per run. Cell suspensions are dispensed into the microplates and incubated with test chemical for a duration of three hours. Following pre-incubation with test chemical, the testosterone tracer is dispensed into each well and incubated an additional two hours. The total incubation period with test chemical is five hours, with testosterone tracer added the final two hours to reach target engagement equilibrium. For the NanoBRET endpoint measurements, a solution of Nano-Glo substrate and extracellular NanoLuc inhibitor solution is added to each test well and immediately scanned on a plate reader configured with multichromatic emission settings for donor luminescence ([…]) and acceptor fluorescence ([…]). DMSO solvent controls are included as baseline control. Plate-matched samples are run with mock tracer conditions or testosterone tracer to discriminate any potential non-specific substrate interference.

Structure (SMILES)	outcome	AC50
c1ccc2c(c1)-c1cccc3cccc-2c13	inactive	
CCCCCCCCn1sccc1=O		72.7 µM (active)
CC(C)(O)c1cnn2c(-c3ccc(F)c(-c4c(F)cccc4C#N)c3)cnc2n1	inactive	
[Cl-].[Cl-].[Hg+2]		74.8 µM (active)
Cc1cc(N=Nc2ccccc2C)ccc1N		40.6 µM (active)
C[C@]12C=CC3=C4CCC(=O)C=C4CC[C@H]3[C@@H]1CC[C@@H]2O	inactive	
CCC[CH2][Sn]([Cl])([CH2]CCC)[CH2]CCC		4.88 µM (active)
COc1cc(C=O)cc2c1[C@H](COC(N)=O)[C@]1(OC(C)=O)ON2C[C@H]2[C@@H]1N2C(C)=O	inactive	
Cc1ccc(N)c(N)c1	inactive	
Nc1ccc(N=Nc2ccccc2)cc1		23.8 µM (active)
